Compound activity: PubChem, National Center for Advancing Translational Sciences (NCATS)
The full list was thinned out, with hits kept by preference.
ALOX15 inhib: qHTS Assay for Inhibitors of 15-hLO (15-human lipoxygenase); purified 15hLO-1, xylenol orange hydroperoxide absorbance; Potency, µM (highest dose often 57.1 µM), without a hit: at the highest dose activity change, negative = inhibition, hits mostly inhibitors; hit rate 1.4% among 74,000; AID 887, 2007; note: nearly all actives have a fitted effect of over 55% in size
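Compounds were preincubated 15 min at room temperature with 40 nM purified human enzyme (25 mM Hepes pH 7.5, 0.01% Triton X-100); 50 uM arachidonic acid reacted 6 min. Fe-xylenol orange detection, 30 min, absorbance ratio 573/405 nm.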
ALOX15B inhib: qHTS Assay for Inhibitors of 15-hLO-2 (15-human lipoxygenase 2). AID 881, 2007. Polyunsaturated fatty acid lipoxygenase ALOX15B (Homo sapiens), O15296. hit rate 0.56% among 110,000. purified 15hLO-2, xylenol orange hydroperoxide absorbance. Potency, µM (series often up to 57.1 µM), inactives show top-dose activity change, negative = inhibition, usual class: inhibitors; note: nearly all actives have a fitted effect of over 60% in size
Target sequence (O15296 whole entry, looked up): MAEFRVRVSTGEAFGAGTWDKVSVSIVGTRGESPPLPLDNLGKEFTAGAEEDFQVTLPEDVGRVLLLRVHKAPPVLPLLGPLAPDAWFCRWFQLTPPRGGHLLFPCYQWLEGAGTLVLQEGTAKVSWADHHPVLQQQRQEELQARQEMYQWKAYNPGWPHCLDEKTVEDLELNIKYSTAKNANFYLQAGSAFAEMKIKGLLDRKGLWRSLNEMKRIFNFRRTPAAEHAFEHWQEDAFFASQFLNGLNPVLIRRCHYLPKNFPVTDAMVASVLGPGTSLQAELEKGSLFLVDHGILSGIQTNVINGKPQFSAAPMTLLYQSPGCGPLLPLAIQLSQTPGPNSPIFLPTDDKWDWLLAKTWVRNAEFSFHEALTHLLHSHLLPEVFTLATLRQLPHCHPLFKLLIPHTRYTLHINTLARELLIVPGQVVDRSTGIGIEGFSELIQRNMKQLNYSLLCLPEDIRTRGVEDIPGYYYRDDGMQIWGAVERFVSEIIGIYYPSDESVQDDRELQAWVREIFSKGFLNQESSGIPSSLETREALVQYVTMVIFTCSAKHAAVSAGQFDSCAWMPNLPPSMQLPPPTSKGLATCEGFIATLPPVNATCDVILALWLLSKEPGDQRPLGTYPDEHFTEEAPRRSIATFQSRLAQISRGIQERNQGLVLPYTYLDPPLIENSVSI
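Enzyme 50 nM, AA 45 uM, 25 mM Hepes pH 7.5 + 0.01% Triton X-100; cpd preinc 15 min RT, rxn 90 min RT; stop/detect with 200 uM XO + 300 uM Fe(II) in 50 mM H2SO4, 30 min; A573/A405.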
* hit, by the source's call; [ ] = another dose, or the depositor's remark. Calls come from the whole dose curve; as a rule, active = well fitted inhibition curve with a large enough effect; inconclusive = small, poorly fitted or top-dose-only effect; inactive = no such curve, though single readings can be large or run the other way. % is set by controls: 0 for no effect and ±100 for the full control effect; potency is the fitted concentration of half-maximal effect.

Screening N#C/C(=C\c1ccc(O)c(O)c1)C(=O)NCCc1ccccc1 returned ALOX15 inhib 6.31µM* and ALOX15B inhib -24.5%.
`CC(C)NCC(O)Cn1c2c(c3ccccc31)CCc1c-2cnn1-c1ccccc1` (configuration not stated) gave ALOX15 inhib 12.6µM* and ALOX15B inhib -5.3%.
`Cc1ccc2[nH]c3nc(SCCN4CCOCC4)nnc3c2c1` gave ALOX15 inhib 2.51µM* and ALOX15B inhib -13.9%.
Screening FC(F)(F)c1ccccc1-c1ccc2ncnc(NCc3cccnc3)c2c1 returned ALOX15 inhib 6.8% and ALOX15B inhib 56.2%.
For Cc1ccc(-n2c(N)c(-c3nc4ccccc4n3C)sc2=S)cc1 the results were ALOX15 inhib 3.16µM* and ALOX15B inhib -3.4%.
`O=c1c(-c2ccc3c(c2)OCCO3)coc2cc(O)cc(O)c12` gave ALOX15 inhib 15.8µM* and ALOX15B inhib 3.5%.
`CC(=O)N1CCC2(CC1)C(C#N)=C(N)Oc1c2sc2nc(C)cc(C)c12` gave ALOX15 inhib inconclusive and ALOX15B inhib -10.4%.
Cc1ccc(-c2nnc3ccc(SC(C)C(=O)O)nn23)cc1 (configuration not stated) was read as ALOX15 inhib 10µM* and ALOX15B inhib inconclusive.
Screening COCCNC(=O)c1ccc(-n2c(=O)c(=O)[nH]c3ccccc32)cc1 returned ALOX15 inhib -0.8%.
For CC1=C(/C=C/C(C)=C\C=C\C(C)=C\C(=O)O)C(C)(C)CCC1 the results were ALOX15B inhib -13.1%[0.0915 µM].
Cn1c(=O)c2[nH]c(CS(=O)(=O)Cc3nc4c([nH]3)c(=O)n(C)c(=O)n4C)nc2n(C)c1=O was read as ALOX15 inhib 15.7%[11.4 µM] and ALOX15B inhib 4.4%[11.4 µM].
Screening COc1ccc(CNc2nc(-c3cccc(C#N)c3)nc3ccccc23)c(OC)c1 returned ALOX15 inhib 6.8% and ALOX15B inhib 15.3%.
Screening N[C@@]1(C(=O)O)CCC[C@@H]1C(=O)O returned ALOX15 inhib 6.5%[11.4 µM] and ALOX15B inhib -2.8%[11.4 µM].
For CCN1C(=O)[C@H]2[C@H]3[C@H](O)[C@H](O)C/C(=N/OCC[C@H]4C=C[C@H](OC(C)=O)[C@@H](COC(C)=O)O4)[C@@H]3CC[C@@H]2C1=O the results were ALOX15 inhib 4.7%[11.4 µM].
Screening COc1c(CC(=O)c2cc3c(cc2O)OC(C)(C)C(O)C3)ccc2c1C=CC(C)(C)O2 (configuration not stated) returned ALOX15 inhib -10.6% and ALOX15B inhib 12.7%.
For CSc1nnc(-c2ccco2)c(-c2ccco2)n1 the results were ALOX15 inhib 2µM* and ALOX15B inhib -17.7%.
Screening C[C@@H]1C[C@H](OC(=O)c2ccccc2O)CC(C)(C)C1 returned ALOX15 inhib 7.9%[25.6 µM] and ALOX15B inhib 4.6%[25.6 µM].
CC(=O)OC[C@@H]1O[C@@H](O/N=C2/C[C@@H](O)[C@@H](O)[C@@H]3[C@@H]4C(=O)N(Cc5ccc6c(c5)OCO6)C(=O)[C@H]4CC[C@@H]23)[C@H](OC(C)=O)[C@H](OC(C)=O)[C@@H]1OC(C)=O was read as ALOX15 inhib -2.5%[11.4 µM].
COc1ncc2ncc(=O)n(CCC#N)c2n1 was read as ALOX15 inhib -0.3% and ALOX15B inhib -0.3%.
Screening Cc1oc(C)c2c(=O)ccc3c(c12)OC(N)=C(C#N)C3c1ccccc1Cl (configuration not stated) returned ALOX15 inhib inconclusive and ALOX15B inhib -14.8%.
For Cc1c(C)n(C)c2ccc(C(=O)NCc3cccs3)cc12 the results were ALOX15 inhib 10µM*.
O=C(c1ccccc1)N1CCCC(c2nc3c(nnn3Cc3ccccc3)c(=O)[nH]2)C1 (configuration not stated) was read as ALOX15 inhib 2.4% and ALOX15B inhib 0.2%.
COc1nc(Nc2ccc(O)cc2)nc(OC(C(F)(F)F)C(F)(F)F)n1 was read as ALOX15 inhib 25.1µM* and ALOX15B inhib -3.9%.
`COC(=O)CCc1nc2ccccc2[nH]c1=O` gave ALOX15 inhib 21.0% and ALOX15B inhib -2.3%.
Screening Cn1c(=O)cnc2cnc(Oc3ccccc3)nc21 returned ALOX15 inhib -0.6% and ALOX15B inhib 1.8%.
CC(=O)Oc1ccc(N(C(C)=O)S(=O)(=O)c2cccs2)cc1 was read as ALOX15 inhib 8.8% and ALOX15B inhib -0.3%.
Screening COc1cccc(/C=N/n2c(-c3ccco3)nc3ccccc3c2=O)c1 returned ALOX15 inhib 4.6%.
Screening Cn1c(-c2ccc(N)cc2)nc2ccccc21 returned ALOX15 inhib inconclusive and ALOX15B inhib 12.2%.
Cc1ccc2c(c1)CCCN2C(=O)Nc1ccc2c(c1)OCO2 was read as ALOX15 inhib 20µM* and ALOX15B inhib -5.8%.
